Values joined by “and” are separate entries in the source; they are usually repeats but may differ in a detail not shown here. Equal values may be shown once. Compounds without any hit were thinned out: in the full panel of roughly 79,000, 15% have a hit. A number with no mark means an inactive call. Active and inactive are the calls of the source. No stated cut-off is given here; in the data, active means growth inhibition above about 70%; inactive means the rest.
Assay: NCI Yeast Anticancer Drug Screen. Data for the mec2-1 strain (AID 157)
Conditions: S. cerevisiae mec2-1 strain, at 50.0 µM, hits give high values
Summary of the method: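 Yeast mec2-1 mutant treated with compound. Readout: growth inhibition vs vehicle controls.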

Compound | growth inhibition
CCC[CH2][Sn]([CH2]CCC)([CH2]CCC)[O]C(=O)C(OC(C)=O)c1ccccc1 (configuration not stated) | 92.2% (active)
COc1ccc2c(c1)C(OC)C1c3c(cc4c(c3-2)OCO4)CCN1C (configuration not stated) | -17.5%
OCCN1CCNCC1 | -0.5% and -14.3%
Cc1nc([N+](=O)[O-])c(Sc2nncc(-c3ccccc3)n2)n1C | 97.5% (active)
COC(=O)C(Cc1ccccc1)NC(=O)C(CNC(=O)OCc1ccccc1)C(=O)OCc1ccccc1 (configuration not stated) | -5.6% and -6.65%
Cn1c(=O)c2[nH]cnc2n(C)c1=O | -16.1% and 2.3%
CCSC(SCC)C(OC(C)=O)C(OC(C)=O)C(COC(C)=O)OC(C)=O (configuration not stated) | -2.3% and -2.8%
CC1=CC(=O)C=CC1(C)C(Cl)(Cl)Cl (configuration not stated) | -1.55%
C=CCC1=C(C)C(OC(=O)C=C(C)C)CC1=O (configuration not stated) | -4% and -13.8%
CCOC(=O)C(=Cc1ccco1)C(=O)OCC | 37.1% and -24.6%
CCOC(=O)c1ccc(N=[N+]([O-])c2ccc(C(=O)OCC)cc2)cc1 | -4.95% and -4.3%
Nc1c(O)nc[nH]c1=O | -5.15% and -3.15%
C=C1C(=O)C2=CC1CCC(=O)C1(C)CCC(OC(C)=O)C(C)(C)C1CC2O (configuration not stated) | 82.8% (active)
NCCCNCCSSC/C=C\CSSCCNCCCN | -15.6% and -4.85%
CN(C)N=Nc1ccc(C(=O)O)cc1 | 22.1% and -1.3%
C1=NCCCN1 | -7.95% and -23.4%

Compound | growth inhibition
CCOc1ccc(C(CN2CCOCC2)C(C)=O)cc1OC (configuration not stated) | 77.7% (active)
OCCCc1ccncc1 | -4.65% and -4.7%
CC(C)c1ccc(C(=O)O)cc1 | -9.2% and 12.3%
CC(=O)OCC1OC(n2c(N)c(C#N)c(C)c(C#N)c2=S)C(OC(C)=O)C(OC(C)=O)C1OC(C)=O (configuration not stated) | -13% and -5.75%
COc1cc(/C=C2\SC(=S)N(/C=C/c3nc4ccccc4[nH]c3=O)C2=O)cc(OC)c1OC | 14.7%
O=[N+]([O-])c1ccc(C2N(Cc3ccc(Cl)cc3)CCN2Cc2ccc(Cl)cc2)cc1 | 56.5%
O=C(CC(=O)c1ccc(Cl)cc1)Cc1ccc2ccccc2n1 | 29.4% and 38.6%
O=C(O)c1cc([N+](=O)[O-])ccc1Nc1ccccc1 | 0.2% and -12.4%
O=C(NC(=O)c1ccccc1)NC(=O)c1ccccc1 | -10% and -14.1%
O=[N+]([O-])/C(=C/c1ccccc1)c1ccccc1 | 99.7% (active)
Nc1ccc(CCc2ccc(N)cc2)cc1 | -6.85% and -19.4%
CC(O)c1nc2c([nH]1)c(=O)n(C)c(=O)n2C (configuration not stated) | -6.2% and -8.9%
c1ccc(-c2cc3cc4ccccc4cn3c2)cc1 | 83.8% (active)
CN(C)CC1CC(=O)C(CN(C)C)CC1=O (configuration not stated) | 1.85% and -5.7%
O=C(OC(=C(c1ccccc1)c1ccccc1)c1ccccc1)c1ccccc1 | -0.2% and -10.2%
COc1cc(C)c2c(ccc3ccccc32)n1 | 19.5% and 24.4%

Reference: PubChem BioAssay (NCI)
